A short description of assay [1]: ATG_GLI_CIS: Attagene CIS-FACTORIAL HepG2 Assay for human Zinc Finger Protein GLI1 (AID 2282945). Particulars: HepG2, Attagene cis-factorial reporter mRNA, GLI element; actives raise or lower the signal. In a few lines:
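HepG2 cells transiently transfected with cis-promoter multiplexed reporter units report endogenous transcription factor activity. After 24 h chemical exposure, reporter mRNA was quantified by RT-PCR, 6-FAM labelling, HpaI digestion and capillary electrophoresis, with bidirectional fitting against DMSO.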

Assay [2] in a line: ATG_ISRE_CIS: Attagene CIS-FACTORIAL HepG2 Assay for human Interferon Regulatory Factor 1 (IRF1) binding to an Interferon-Stimulated Response Element (ISRE) (AID 2282948). The conditions noted are these: HepG2 ISRE cis-reporter (Attagene), mRNA transcription readout; actives raise or lower the signal. The method, boiled down: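 Transfected HepG2 (multiple reporter transcription units, cis elements) dosed 24 h. RNA → oligo(dT) RT → PCR → 6-FAM primer extension → HpaI → CE. DMSO = negative control/baseline.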

The nature of assay [3]: ATG_M_32_CIS: Attagene CIS-FACTORIAL HepG2 Assay for M32 Transcription Factor (Internal Marker) (AID 2282949).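 Also: background control marker of the multiplexed CIS panel rather than a real target.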 The conditions noted are these: HepG2 Attagene cis-factorial M32 reporter, mRNA; actives raise or lower the signal. The method, boiled down: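 Internal background marker read-out: RT-PCR/capillary electrophoresis fluorescence of reporter transcripts from transiently transfected HepG2 cells after 24 h chemical exposure. Activity fitted bidirectionally relative to DMSO negative control.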

Assay [4] in a line: ATG_M_06_CIS: Attagene CIS-FACTORIAL HepG2 Assay for M06 Transcription Factor (Internal Marker) (AID 2282950). Particulars: HepG2 Attagene CIS-FACTORIAL M06 internal marker reporter; actives raise or lower the signal. The method, boiled down:
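Terse: HepG2, transient MRTU transfection (FuGene 6), 24 h dosing; total RNA, oligo(dT) RT, PCR, FAM label, HpaI cut, capillary electrophoresis; bidirectional fit vs DMSO baseline; background-control endpoint.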

Assay [5] addresses Hypoxia-inducible factor 1-alpha (Homo sapiens) (UniProt Q16665). The assay can be described thus: ATG_HIF1a_CIS: Attagene CIS-FACTORIAL HepG2 Assay for human Hypoxia Inducible Factor 1 (HIF1A) (AID 2282951). Particulars: HepG2 Attagene cis-factorial HIF1a reporter transcription; actives raise or lower the signal. The method, boiled down:
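Endogenous-TF cis reporter readout, human HepG2 cells, 24 h incubation; mRNA detected via RT-PCR and capillary electrophoresis fluorescence; DMSO-normalised bidirectional fitting.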

Assay [6] addresses Hepatocyte nuclear factor 6 (Homo sapiens) (UniProt Q9UBC0). The assay can be described thus: ATG_HNF6_CIS: Attagene CIS-FACTORIAL HepG2 Assay for human Hepatocyte Nuclear Factor 6 (HNF6) (AID 2282952). Particulars: HepG2 Attagene cis-factorial HNF6 reporter transcription; actives raise or lower the signal. The method, boiled down:
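HepG2 cells transiently transfected with cis-element-driven multiplexed reporter units measuring endogenous transcription factor activity. After 24 h exposure, reporter mRNA quantified by RT-PCR, FAM-labelled fragments and capillary electrophoresis; bidirectional fitting versus DMSO.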

In assay [7] the target is Heat shock factor protein 1 (Homo sapiens) (UniProt Q00613). The assay can be described thus: ATG_HSE_CIS: Attagene CIS-FACTORIAL HepG2 Assay for human Heat Shock Transcription Factor 1 (HSE) (AID 2282953). Particulars: HepG2 HSE cis-reporter, Attagene RNA transcription; actives raise or lower the signal. The method, boiled down:
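Read-out: fluorescence of reporter-specific RT-PCR fragments separated by capillary electrophoresis. HepG2 carrying transfected cis-element reporter units; 24 h dosing; activity fitted in both directions relative to DMSO baseline.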

Assay [8] in a line: ATG_MRE_CIS: Attagene CIS-FACTORIAL HepG2 Assay for human Metal Responsive Element (MRE) (AID 2282954). The conditions noted are these: HepG2 MRE cis-reporter transcription, Attagene multiplex; actives raise or lower the signal. In a few lines: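 HepG2 cells transiently transfected with multiple cis-element reporter units measure endogenous MTF1-driven transcription. After 24 h compound exposure, reporter mRNA is quantified by RT-PCR with 6-FAM labelling, HpaI digestion and capillary electrophoresis; bidirectional fits versus DMSO.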

Assay [9] is described as follows: ATG_PBREM_CIS: Attagene CIS-FACTORIAL HepG2 Assay for human Phenobarbital-responsive Enhancer Module (PBREM) (AID 2282955). Particulars: HepG2 PBREM cis-reporter, Attagene multiplexed transcription; actives raise or lower the signal. In a few lines:
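Readout: reporter mRNA, fluorescent RT-PCR fragments separated by capillary electrophoresis. System: HepG2 transiently transfected with cis-regulated reporter units. Exposure: 24 h. Analysis: bidirectional, DMSO baseline.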

Assay [10] concerns the target Paired box protein Pax-6 (Homo sapiens) (UniProt P26367). The assay can be described thus: ATG_Pax6_CIS: Attagene CIS-FACTORIAL HepG2 Assay for human Paired Box 6 (PAX6) (AID 2282956). Particulars: HepG2 CIS-FACTORIAL PAX6 reporter transcription, RNA readout; actives raise or lower the signal. In a few lines:
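Transient MRTU transfection of HepG2 → compound exposure 24 h → TriZol RNA, oligo(dT) RT → PCR, 6-FAM primer extension, HpaI cut → capillary electrophoresis; activity fitted both directions against DMSO.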

Assay [11] is described as follows: ATG_PXRE_CIS: Attagene CIS-FACTORIAL HepG2 Assay for human Pregnane X Receptor Element (PXRE) (AID 2282957). The conditions noted are these: HepG2 Attagene CIS-FACTORIAL PXRE reporter, mRNA; actives raise or lower the signal. The method, boiled down: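 HepG2 cells transiently transfected with cis-element-driven multiplexed reporter units; after 24 h chemical exposure, reporter mRNA measured by RT-PCR, 6-FAM labelling, HpaI digestion and capillary electrophoresis. Bidirectional fitting relative to DMSO.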

A short description of assay [12]: ATG_PPRE_CIS: Attagene CIS-FACTORIAL HepG2 Assay for human Peroxisome Proliferator-activated Response Element (PPRE) (AID 2282958). The conditions noted are these: HepG2 PPRE cis-element reporter, Attagene transcription factor profiling; actives raise or lower the signal. The method, boiled down: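 After human HepG2 hepatoma cells were transiently transfected with cis-promoter reporter constructs, they were exposed to test chemicals for 24 hours. Reporter RNA was then reverse-transcribed, PCR-amplified, FAM-labeled, HpaI-digested and quantified by capillary electrophoresis.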

Assay [13] in a line: ATG_RORE_CIS: Attagene CIS-FACTORIAL HepG2 Assay for human RAR-related Orphan Receptor Element (RORE) (AID 2282959). The conditions noted are these: HepG2 Attagene cis-factorial RORE reporter, mRNA; actives raise or lower the signal. The method, boiled down:
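Measured here: transcript induction of a cis-regulated reporter in HepG2 cells transiently transfected via FuGene 6. After 24 h, RNA was processed by RT-PCR and fluorescent capillary electrophoresis; DMSO defined baseline activity.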

Assay [14] in a line: ATG_Sox_CIS: Attagene CIS-FACTORIAL HepG2 Assay for human SRY-box transcription factor (SOX) (AID 2282960). Particulars: HepG2 Attagene cis-factorial SOX reporter, mRNA; actives raise or lower the signal. In a few lines:
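Using transiently transfected HepG2 cells, reporter transcription driven by cis elements was assessed 24 h after dosing. Signal was fluorescence of capillary-separated RT-PCR products, with DMSO defining baseline activity.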

For assay [15], the target named is Transcription factor Sp1 (Homo sapiens) (UniProt P08047). The assay can be described thus: ATG_Sp1_CIS: Attagene CIS-FACTORIAL HepG2 Assay for human Specificity Protein 1 (Sp1) (AID 2282961). The conditions noted are these: HepG2 Sp1 cis-reporter transcription, actives raise or lower the signal. In a few lines:
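After transient transfection of HepG2 cells with cis-promoter reporter units and 24 h chemical treatment, reporter transcripts were quantified by RT-PCR and capillary electrophoresis fluorescence. Gain- and loss-of-signal fitted against DMSO.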

Assay [16] is described as follows: ATG_SREBP_CIS: Attagene CIS-FACTORIAL HepG2 Assay for human Sterol Regulatory Element Binding (SREBP) (AID 2282962). The conditions noted are these: HepG2 Attagene cis-factorial SREBP reporter, mRNA; actives raise or lower the signal. In a few lines: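 Transfected HepG2 (cis-regulated reporter library, endogenous TFs) → compound 24 h → total RNA → oligo(dT) RT → reporter-specific PCR → FAM primer extension, HpaI cut → CE fluorescence. Fit bidirectional vs DMSO.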

In assay [17] the target is Signal transducer and activator of transcription 3 (Homo sapiens) (UniProt P40763). The assay can be described thus: ATG_STAT3_CIS: Attagene CIS-FACTORIAL HepG2 Assay for human Signal Transducer and Activator of Transcription 3 (STAT3) (AID 2282963). Particulars: HepG2, Attagene cis-factorial STAT3 reporter transcription; actives raise or lower the signal. The method, boiled down: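 HepG2 cells transiently transfected with cis-element-driven multiple reporter transcription units; after 24 h chemical exposure, reporter mRNA measured by RT-PCR, 6-FAM primer-extension labelling, HpaI digestion and capillary electrophoresis. Bidirectional fitting versus DMSO baseline.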

Assay [18] can be described thus: ATG_TA_CIS: Attagene CIS-FACTORIAL HepG2 Assay for human TA Basal Promoter (AID 2282964). The conditions noted are these: HepG2 Attagene CIS-factorial TA basal promoter reporter; actives raise or lower the signal. In a few lines: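 Transfected HepG2, 24 h compound exposure; RNA → RT-PCR → FAM primer extension → HpaI cut → CE fluorescence. Gain/loss-of-signal fitted against DMSO negative control. Background-control readout.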

A short description of assay [19]: ATG_TCF_b_cat_CIS: Attagene CIS-FACTORIAL HepG2 Assay for human T-Cell-Factor with beta-catenin (TCF/b-cat) (AID 2282965). Particulars: HepG2 TCF/beta-catenin cis-reporter transcription, actives raise or lower the signal. In a few lines: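 HepG2 cells transiently transfected with multiple cis-promoter-regulated reporter transcription units, so endogenous transcription factor activity is measured. Reporter mRNA read 24 hours after dosing by RT-PCR, fluorescent labelling and capillary electrophoresis; bidirectional fitting against DMSO.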

A short description of assay [20]: ATG_GRE_CIS: Attagene CIS-FACTORIAL HepG2 Assay for human Glucocorticoid Response Elements (GRE) (AID 2282947). The conditions noted are these: HepG2 GRE cis-reporter, Attagene multiplex mRNA; actives raise or lower the signal. In a few lines:
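HepG2 cells transiently transfected with multiple cis-promoter reporter units measure endogenous TF activity; 24 h compound exposure. Reporter mRNA quantified by RT-PCR, FAM labelling, HpaI digestion and capillary electrophoresis; bidirectional fit vs DMSO baseline.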

Molecules are shown by their SMILES. Active and inactive are the calls of the source. The calls were made as follows: active = hit-call score of the fitted dose curve at least 0.9, where 1 is the maximum; inactive = score below 0.9.

In general, AC50 refers to the midpoint of the concentration-response curve, whichever way the signal moves.

Chain of Transcription factor Sp1 (Homo sapiens) (P08047 whole entry, looked up): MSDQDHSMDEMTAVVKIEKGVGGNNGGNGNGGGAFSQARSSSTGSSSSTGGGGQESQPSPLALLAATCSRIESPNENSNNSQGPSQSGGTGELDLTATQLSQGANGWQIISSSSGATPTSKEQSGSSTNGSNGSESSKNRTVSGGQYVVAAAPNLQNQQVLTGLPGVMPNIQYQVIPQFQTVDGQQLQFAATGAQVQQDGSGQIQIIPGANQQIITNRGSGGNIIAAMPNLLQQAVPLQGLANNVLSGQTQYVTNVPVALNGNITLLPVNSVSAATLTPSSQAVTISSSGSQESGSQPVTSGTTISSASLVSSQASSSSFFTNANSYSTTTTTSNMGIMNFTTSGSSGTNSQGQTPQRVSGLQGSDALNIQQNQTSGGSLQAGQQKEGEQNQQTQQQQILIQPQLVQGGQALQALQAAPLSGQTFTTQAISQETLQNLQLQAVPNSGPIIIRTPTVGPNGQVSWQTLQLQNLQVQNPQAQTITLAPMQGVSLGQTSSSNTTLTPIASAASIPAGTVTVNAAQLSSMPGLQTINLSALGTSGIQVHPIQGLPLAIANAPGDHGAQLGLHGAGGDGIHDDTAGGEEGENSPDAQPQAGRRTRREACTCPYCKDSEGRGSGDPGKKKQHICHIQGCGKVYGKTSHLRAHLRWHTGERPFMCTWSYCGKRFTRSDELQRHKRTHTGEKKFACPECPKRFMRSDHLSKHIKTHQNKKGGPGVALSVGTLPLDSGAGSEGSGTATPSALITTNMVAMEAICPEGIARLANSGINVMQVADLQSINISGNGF
Chain of Hepatocyte nuclear factor 6 (Homo sapiens) (Q9UBC0 whole entry, looked up, the tested form may be a part): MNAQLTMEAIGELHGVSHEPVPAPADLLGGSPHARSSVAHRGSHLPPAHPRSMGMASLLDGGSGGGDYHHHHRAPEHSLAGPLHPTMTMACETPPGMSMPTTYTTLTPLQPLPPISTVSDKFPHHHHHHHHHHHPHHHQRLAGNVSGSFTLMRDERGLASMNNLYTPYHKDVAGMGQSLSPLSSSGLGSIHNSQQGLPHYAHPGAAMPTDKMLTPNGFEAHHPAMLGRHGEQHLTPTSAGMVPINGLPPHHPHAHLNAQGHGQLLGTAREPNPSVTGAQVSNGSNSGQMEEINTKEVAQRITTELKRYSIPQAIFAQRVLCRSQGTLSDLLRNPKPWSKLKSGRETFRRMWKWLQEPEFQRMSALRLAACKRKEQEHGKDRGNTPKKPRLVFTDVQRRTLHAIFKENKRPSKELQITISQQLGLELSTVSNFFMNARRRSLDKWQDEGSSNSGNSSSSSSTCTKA
Chain of Hypoxia-inducible factor 1-alpha (Homo sapiens) (Q16665 whole entry, looked up): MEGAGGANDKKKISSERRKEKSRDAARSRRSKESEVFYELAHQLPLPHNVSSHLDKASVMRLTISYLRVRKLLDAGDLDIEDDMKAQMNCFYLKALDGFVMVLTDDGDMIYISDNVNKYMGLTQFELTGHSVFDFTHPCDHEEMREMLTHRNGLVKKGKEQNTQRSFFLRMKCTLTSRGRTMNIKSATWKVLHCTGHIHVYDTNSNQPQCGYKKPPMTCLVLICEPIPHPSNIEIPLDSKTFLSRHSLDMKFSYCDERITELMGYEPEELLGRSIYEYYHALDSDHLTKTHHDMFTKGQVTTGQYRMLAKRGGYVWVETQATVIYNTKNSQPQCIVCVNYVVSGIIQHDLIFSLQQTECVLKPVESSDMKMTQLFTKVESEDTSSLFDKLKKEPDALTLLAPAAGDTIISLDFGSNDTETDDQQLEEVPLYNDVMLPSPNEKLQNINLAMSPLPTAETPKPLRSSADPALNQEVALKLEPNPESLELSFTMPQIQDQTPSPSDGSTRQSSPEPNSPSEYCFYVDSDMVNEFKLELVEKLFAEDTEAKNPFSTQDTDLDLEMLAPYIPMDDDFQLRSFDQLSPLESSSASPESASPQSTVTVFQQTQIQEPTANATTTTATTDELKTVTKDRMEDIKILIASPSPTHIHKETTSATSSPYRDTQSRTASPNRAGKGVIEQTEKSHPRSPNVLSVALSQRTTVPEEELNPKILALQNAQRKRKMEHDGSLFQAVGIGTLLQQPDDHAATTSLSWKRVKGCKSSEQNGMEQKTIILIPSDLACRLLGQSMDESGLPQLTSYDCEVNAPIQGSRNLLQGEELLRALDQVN
Chain of Paired box protein Pax-6 (Homo sapiens) (P26367 whole entry, looked up): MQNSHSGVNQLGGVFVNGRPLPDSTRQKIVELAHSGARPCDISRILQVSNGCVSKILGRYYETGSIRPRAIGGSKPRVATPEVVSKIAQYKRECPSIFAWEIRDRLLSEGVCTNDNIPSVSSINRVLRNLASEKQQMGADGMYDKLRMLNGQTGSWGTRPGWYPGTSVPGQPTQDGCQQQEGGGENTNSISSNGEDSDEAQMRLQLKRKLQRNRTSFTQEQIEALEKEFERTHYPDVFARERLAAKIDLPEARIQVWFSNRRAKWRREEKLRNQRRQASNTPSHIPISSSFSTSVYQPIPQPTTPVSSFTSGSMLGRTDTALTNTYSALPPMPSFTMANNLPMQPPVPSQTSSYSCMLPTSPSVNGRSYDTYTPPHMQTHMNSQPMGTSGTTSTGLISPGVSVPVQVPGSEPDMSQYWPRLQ
Chain of Signal transducer and activator of transcription 3 (Homo sapiens) (P40763 whole entry, looked up): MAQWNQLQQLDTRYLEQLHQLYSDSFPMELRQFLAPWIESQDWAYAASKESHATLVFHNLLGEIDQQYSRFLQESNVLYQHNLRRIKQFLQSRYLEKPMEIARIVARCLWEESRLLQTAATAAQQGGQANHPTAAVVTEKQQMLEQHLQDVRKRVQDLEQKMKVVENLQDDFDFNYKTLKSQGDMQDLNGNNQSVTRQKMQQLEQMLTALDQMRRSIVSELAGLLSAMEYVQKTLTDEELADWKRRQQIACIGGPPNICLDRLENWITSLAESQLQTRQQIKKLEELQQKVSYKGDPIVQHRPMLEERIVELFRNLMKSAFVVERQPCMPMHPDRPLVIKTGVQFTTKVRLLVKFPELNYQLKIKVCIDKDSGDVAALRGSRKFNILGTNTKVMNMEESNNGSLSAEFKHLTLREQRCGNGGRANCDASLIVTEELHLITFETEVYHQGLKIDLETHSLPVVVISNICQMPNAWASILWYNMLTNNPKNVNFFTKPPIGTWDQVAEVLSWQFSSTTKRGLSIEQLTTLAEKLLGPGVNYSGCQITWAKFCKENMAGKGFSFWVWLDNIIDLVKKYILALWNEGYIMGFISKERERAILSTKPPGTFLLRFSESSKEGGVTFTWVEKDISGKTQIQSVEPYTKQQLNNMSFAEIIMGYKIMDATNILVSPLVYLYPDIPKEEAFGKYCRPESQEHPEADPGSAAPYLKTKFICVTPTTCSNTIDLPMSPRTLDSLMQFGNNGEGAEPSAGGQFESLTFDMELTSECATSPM
Chain of Heat shock factor protein 1 (Homo sapiens) (Q00613 whole entry, looked up, the tested form may be a part): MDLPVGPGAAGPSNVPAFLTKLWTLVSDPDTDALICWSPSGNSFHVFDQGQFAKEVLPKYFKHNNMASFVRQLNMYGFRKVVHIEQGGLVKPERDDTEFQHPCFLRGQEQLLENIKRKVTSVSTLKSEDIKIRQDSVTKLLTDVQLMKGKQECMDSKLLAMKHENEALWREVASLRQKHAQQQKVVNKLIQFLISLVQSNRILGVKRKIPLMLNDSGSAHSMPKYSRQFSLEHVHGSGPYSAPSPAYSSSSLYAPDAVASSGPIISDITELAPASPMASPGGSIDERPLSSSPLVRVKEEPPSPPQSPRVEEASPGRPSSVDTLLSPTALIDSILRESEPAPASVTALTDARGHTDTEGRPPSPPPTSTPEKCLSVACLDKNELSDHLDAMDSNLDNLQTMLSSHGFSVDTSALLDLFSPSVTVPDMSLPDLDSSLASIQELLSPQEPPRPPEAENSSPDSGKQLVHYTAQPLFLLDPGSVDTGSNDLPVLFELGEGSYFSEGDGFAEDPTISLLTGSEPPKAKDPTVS

With `COP(=S)(OC)Oc1ccc([N+](=O)[O-])cc1`, the molecule was called inactive in assay [1], in assay [2], in [3], in assay [4], in [5] and in assay [6]. The call in assay [7], in [8], in assay [9], in assay [10], in assay [11] and in [12] was inactive. Besides, the result in assay [13], in assay [14], in assay [15], in assay [16], in [17] and in assay [18] was inactive. In assay [19], the outcome was inactive.

Regarding `CCN(CC)C(=O)SCc1ccc(Cl)cc1`, the call in assay [1], in assay [20], in assay [2], in [3], in assay [4] and in [5] was inactive. Further, the molecule was called inactive in assay [6], in assay [7], in assay [10], in assay [14], in assay [15] and in assay [16]. The result in assay [17], in assay [18] and in assay [19] was inactive. Moreover, the AC50 in [8] is 65.9 µM (active); in [11] it was 4.49 µM (active); in assay [13] it was 19 µM (active).

For the molecule `Cc1[nH]c(=O)n(C(C)(C)C)c(=O)c1Cl`, the molecule was called inactive in assay [1], in assay [2], in assay [3], in assay [4], in assay [5] and in assay [6]. Besides, the outcome in assay [7], in [10], in assay [11], in assay [13], in assay [14] and in [16] was inactive. Also, the molecule was called inactive in assay [17], in assay [18] and in [19]. Moreover, the results for the concentration at half-maximal activity (AC50) in assay [8], in [9] and in assay [15] were 50 µM (active), 80.8 µM (active) and 50 µM (active), respectively.
